According to the supplement of paper PMC9135407:
“And” between values parts separate entries of the source, which are not always exact repeats. Equal values may be shown once. Where a name gives a salt, the structure may show the parent alone. The whole screen tested about 5,800 compounds, of which about 620 (11%) showed activity. The entries come from a sample that favours actives as a whole. Values without a mark were called inactive.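 How the source made its calls: active = score above a cut-off or among the top three wells of a plate; in these data no inactive exceeds 0.85.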

System: primary human hepatic stellate cells (donor 1)
Assay: scaled lipid accumulation score (0 = DMSO-like, 1 = nortriptyline-like); higher = stronger HSC inactivation (lipid re-accumulation), active = hit call of the paper
Details: 48 h
[1] = library stock concentration: 10 mM
[2] = library stock concentration: 3.33 mM
[3] = library stock concentration: 1 mM
[4] = library stock concentration: 80 uM
[5] = library stock concentration: 400 uM
[6] = library stock concentration: 2 mM

`O=C(O)CSCC(=O)NC1CCSC1=O` (stereo not drawn) was tested, and the “scaled lipid accumulation score” value [1] was no more than 0.
`O=C(O)CSCC(=O)NC1CCSC1=O` (stereo not drawn) [Erdosteine] was tested, and the “scaled lipid accumulation score” value [2] was no more than 0 and the “scaled lipid accumulation score” value [1] was no more than 0.
In the case of `CC(C)OC(=O)CCC/C=C/C[C@@H]1[C@@H](/C=C/[C@H](O)CCc2ccccc2)[C@H](O)C[C@@H]1O`, the “scaled lipid accumulation score” value [3] is reported as no more than 0.
With `C1CNCCN1` [Piperazine] the “scaled lipid accumulation score” value [1] was no more than 0 and the “scaled lipid accumulation score” value (library stock concentration: 23.2 mM) was 0.066.
In the case of `O=C(O)CCCCC(CCSCc1ccccc1)SCc1ccccc1` (stereo not drawn), the “scaled lipid accumulation score” value [2] is reported as no more than 0 and the “scaled lipid accumulation score” value [1] is reported as no more than 0.
For `CCCC[C@@H](C=O)NC(=O)[C@H](CC(C)C)NC(=O)[C@H](CC(C)C)NC(C)=O`, the “scaled lipid accumulation score” value (library stock concentration: 13 mM) was 0.811.
`CC(C)c1ccc(NC(=O)Cn2cnc3c2c(=O)n(C)c(=O)n3C)cc1` was tested, and the “scaled lipid accumulation score” value [2] was no more than 0 and the “scaled lipid accumulation score” value [1] was no more than 0.
With `CCCCC/C=C\C/C=C\CCCCCCCC(=O)OCC` [Linoleic Acid ethyl ester] the “scaled lipid accumulation score” value [3] was no more than 0.
For `OCCCNc1cc(-c2ccnc(Nc3cccc(Cl)c3)n2)ccn1` [listing 1 of 2 here], the “scaled lipid accumulation score” value [4] was 0.137, the “scaled lipid accumulation score” value [5] was 0.324 and the “scaled lipid accumulation score” value [6] was 0.587.
With `COc1ccc(Nc2nccc(NCCO)n2)cc1` [Cardiogenol C (hydrochloride)] the “scaled lipid accumulation score” value [3] was no more than 0.
With `COc1ccc(Nc2nccc(NCCO)n2)cc1` [Cardiogenol C hydrochloride] the “scaled lipid accumulation score” value [1] was no more than 0.
With `OCCCNc1cc(-c2ccnc(Nc3cccc(Cl)c3)n2)ccn1` [listing 2 of 2 here] the “scaled lipid accumulation score” value [1] was 0.957 (active).
For `C[C@@]1(c2cc(-c3cncnc3)c(F)cc2F)CCSC(N)=N1`, the “scaled lipid accumulation score” value [2] was no more than 0 and the “scaled lipid accumulation score” value [1] was no more than 0.
In the case of `CCCCCCCCCCC/C=C\C/C=C\CCCC(=O)O` [Eicosa-5,8-dienoic acid (20:2 n-12)], the “scaled lipid accumulation score” value [3] is reported as no more than -0.021.
In the case of `COc1cc(C(C)=O)ccc1OCCCN1CCC(c2noc3cc(F)ccc23)CC1`, the “scaled lipid accumulation score” value [1] is reported as 0.933 (active).
With `COc1cc(C(C)=O)ccc1OCCCN1CCC(c2noc3cc(F)ccc23)CC1` [Iloperidone] the “scaled lipid accumulation score” value [2] was 0.045 and the “scaled lipid accumulation score” value [1] was 0.477.
With `Cc1nc2n(c(=O)c1CCN1CCC(c3noc4cc(F)ccc34)CC1)CCCC2O` (stereo not drawn) [Paliperidone] the “scaled lipid accumulation score” value [1] was 0.223.
For `C[Se]CC[C@H](N)C(=O)O`, the “scaled lipid accumulation score” value [1] was no more than 0.
With `COc1ccc(N(C(=O)Nc2c(C)cccc2C)c2cc(Nc3ccc(N4CCN(C)CC4)cc3)ncn2)c(OC)c1` the “scaled lipid accumulation score” value [4] was no more than -0.016, the “scaled lipid accumulation score” value [5] was 0.184 and the “scaled lipid accumulation score” value [6] was 0.849.
With `Cc1ccc(-c2ccc3c(ccc4sc5c(c43)NC[C@@H](C)NC5=O)n2)cn1` [listing 1 of 2 here] the “scaled lipid accumulation score” value [1] was 1.28 (active).
In the case of `Cc1ccc(-c2ccc3c(ccc4sc5c(c43)NC[C@@H](C)NC5=O)n2)cn1` [listing 2 of 2 here], the “scaled lipid accumulation score” value [4] is reported as no more than -0.001, the “scaled lipid accumulation score” value [5] is reported as no more than -0.001 and the “scaled lipid accumulation score” value [6] is reported as 0.744.
In the case of `CN(C)CC(c1ccc(O)cc1)C1(O)CCCCC1` (stereo not drawn) [Desvenlafaxine], the “scaled lipid accumulation score” value [2] is reported as no more than 0 and the “scaled lipid accumulation score” value [1] is reported as no more than -0.001.
`CN(C)CC(c1ccc(O)cc1)C1(O)CCCCC1` (stereo not drawn) [Desvenlafaxine Succinate] was tested, and the “scaled lipid accumulation score” value [2] was no more than 0 and the “scaled lipid accumulation score” value [1] was no more than -0.001.
In the case of `CN(C)CC(c1ccc(O)cc1)C1(O)CCCCC1` (stereo not drawn), the “scaled lipid accumulation score” value [1] is reported as no more than 0.
For `Cc1ccc(NC(=O)C(C)C)cc1C1CCN(Cc2ccc(Oc3ccc(F)c(F)c3)cc2)CC1.Cl`, the “scaled lipid accumulation score” value [1] was 1.29 (active).
In the case of `CC(=O)c1ccc(N2CCOCC2)cc1O` [DNA-PK Inhibitor III], the “scaled lipid accumulation score” value [2] is reported as no more than 0.
`N[C@@H](CCC(=O)N[C@@H](CSN=O)C(=O)NCC(=O)O)C(=O)O` [S-Nitrosoglutathione] was tested, and the “scaled lipid accumulation score” value [1] was no more than -0.032.
With `Cc1cc2nc3c(=O)[nH]c(=O)nc-3n(CC(O)C(O)C(O)COP(=O)(O)O)c2cc1C` (stereo not drawn) the “scaled lipid accumulation score” value [1] was no more than 0.
For `CC1=C(C(=O)OC2CCCCC2)C(c2ccc([N+](=O)[O-])cc2)C2=C(CC(C)(C)CC2=O)N1` (stereo not drawn) [listing 1 of 2 here], the “scaled lipid accumulation score” value [1] was 0.997 (active).
In the case of `COC(=O)C1=C(C)NC(C)=C(C(=O)OC2CCCN(Cc3ccccc3)C2)C1c1cccc([N+](=O)[O-])c1` (stereo not drawn), the “scaled lipid accumulation score” value [1] is reported as 0.032.
`CC1=C(C(=O)OC2CCCCC2)C(c2ccc([N+](=O)[O-])cc2)C2=C(CC(C)(C)CC2=O)N1` (stereo not drawn) [listing 2 of 2 here] was tested, and the “scaled lipid accumulation score” value [2] was 0.763.
For `COC(=O)C1=C(C)NC(C)=C(C(=O)OC2CCCN(Cc3ccccc3)C2)C1c1cccc([N+](=O)[O-])c1` (stereo not drawn) [Benidipine HCl], the “scaled lipid accumulation score” value [2] was 0.027 and the “scaled lipid accumulation score” value [1] was 0.476.
With `COC(=O)c1c(C)[nH]c(C)c1C(=O)c1ccccc1Cc1ccccc1` the “scaled lipid accumulation score” value [1] was 0.13 and 0.001.
In the case of `CNCCCCOc1ccccc1Cc1ccccc1.Cl` [Bifemelane hydrochloride], the “scaled lipid accumulation score” value [1] is reported as 1.41 (active).
With `CCCCCCOc1ccccc1C(N)=O` [Exalamide] the “scaled lipid accumulation score” value [1] was no more than -0.027.
With `CNCCCCOc1ccccc1Cc1ccccc1` [Bifemelane] the “scaled lipid accumulation score” value [1] was 1.08 (active).
In the case of `CCOC(=O)c1c(Cc2cccc(Cl)c2)[nH]c2c1cc(O)c1ccccc12`, the “scaled lipid accumulation score” value [3] is reported as no more than 0.
`CC/C=C\C/C=C\C/C=C\CCCCCCCC(=O)NCCO` [.alpha.-Linolenoyl Ethanolamide] was tested, and the “scaled lipid accumulation score” value [3] was 0.006.
For `CCOc1nc(NC(=O)Cc2cc(OC)ccc2OC)cc(N)c1C#N` [JNK Inhibitor VIII], the “scaled lipid accumulation score” value [2] was no more than 0.
With `CNc1cc(OC)c(C(=O)NC2CCN(Cc3ccccc3)C2C)cc1Cl` (stereo not drawn) [Nemonapride] the “scaled lipid accumulation score” value [1] was 0.728.
With `NC(=O)Nc1sc(-c2ccccc2)cc1C(N)=O` [IKK-2 Inhibitor VI] the “scaled lipid accumulation score” value [2] was no more than 0.
`COc1cccc(CCc2ccccc2OCC[C@@H]2C[C@@H](O)CN2C)c1.Cl` was tested, and the “scaled lipid accumulation score” value [1] was 1.18 (active).
For `OCc1c[nH]c2ccccc12` [Indole-3-carbinol], the “scaled lipid accumulation score” value [2] was no more than 0 and the “scaled lipid accumulation score” value [1] was no more than 0.
In the case of `OC1(c2ccc(Cl)cc2)CCN(Cc2c[nH]c3ccccc23)CC1`, the “scaled lipid accumulation score” value [1] is reported as 1.17 (active).
`c1ccc2c(Cc3c[nH]c4ccccc34)c[nH]c2c1` [Diidolylmethane] was tested, and the “scaled lipid accumulation score” value [3] was no more than -0.021.
With `CC[C@@H](CC[C@@H](C)[C@H]1CC[C@H]2[C@@H]3CCC4C[C@@H](O)CC[C@]4(C)[C@H]3CC[C@]12C)C(C)C` (stereo partly drawn) [Beta-sistosterol] the “scaled lipid accumulation score” value was no more than 0.
`COc1cc(OC)cc(OC)c1` [1,3,5-trimethoxybenzene] was tested, and the “scaled lipid accumulation score” value [1] was no more than 0.
